Experimental data published in the supplement of paper PMC4466140.

target: AgAbp1; assay: SPOT peptide array binding signal intensity (averaged, normalized) (arbitrary units (background-subtracted, floor 0; scale differs between SH3 domains)); higher = stronger binding of the SH3 domain to the peptide
Summary of the method: (§1)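 E. coli BL21(DE3) was used to express GST-fused SH3 domains from four yeast species, which were then purified on glutathione Sepharose. These were incubated at 10 μg/ml in TBS-based blocking buffer overnight at 4°C on cellulose membranes carrying synthetic 15-mer peptides, in which cysteines were replaced by serines. Binding signal is the replicate average of normalized, background-subtracted spot intensity, in arbitrary units that differ between domains.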

Binder	SPOT peptide array binding signal intensity
SRSKPLPLTPNSKYN	197
RSLRKRPTSPSISGS	197

target: AgBbc1; assay: as above
Summary of the method: as §1

Binder	SPOT peptide array binding signal intensity
SRSKPLPLTPNSKYN	15.2
RSLRKRPTSPSISGS	232

target: AgBem1-D1; assay: as above
Summary of the method: as §1

Binder	SPOT peptide array binding signal intensity
SRSKPLPLTPNSKYN	16
RSLRKRPTSPSISGS	118

target: AgBzz1-D1; assay: as above
Summary of the method: as §1

Binder	SPOT peptide array binding signal intensity
SRSKPLPLTPNSKYN	195
RSLRKRPTSPSISGS	62.5

target: AgBzz1-D2; assay: as above
Summary of the method: as §1

Binder	SPOT peptide array binding signal intensity
SRSKPLPLTPNSKYN	111
RSLRKRPTSPSISGS	63

target: AgCyk3; assay: as above
Summary of the method: as §1

Binder	SPOT peptide array binding signal intensity
SRSKPLPLTPNSKYN	1
RSLRKRPTSPSISGS	23

target: AgFus1; assay: as above
Summary of the method: as §1

Binder	SPOT peptide array binding signal intensity
SRSKPLPLTPNSKYN	6.5
RSLRKRPTSPSISGS	464

target: AgHof1; assay: as above
Summary of the method: as §1

Binder	SPOT peptide array binding signal intensity
SRSKPLPLTPNSKYN	24.2
RSLRKRPTSPSISGS	77

target: AgHse1; assay: as above
Summary of the method: as §1

Binder	SPOT peptide array binding signal intensity
SRSKPLPLTPNSKYN	10.5
RSLRKRPTSPSISGS	1610

target: AgLsb1; assay: as above
Summary of the method: as §1

Binder	SPOT peptide array binding signal intensity
SRSKPLPLTPNSKYN	1
RSLRKRPTSPSISGS	7

target: AgLsb4; assay: as above
Summary of the method: as §1

Binder	SPOT peptide array binding signal intensity
SRSKPLPLTPNSKYN	9
RSLRKRPTSPSISGS	326

target: AgMyo5; assay: as above
Summary of the method: as §1

Binder	SPOT peptide array binding signal intensity
SRSKPLPLTPNSKYN	≤ 0
RSLRKRPTSPSISGS	1

target: AgNbp2; assay: as above
Summary of the method: as §1

Binder	SPOT peptide array binding signal intensity
SRSKPLPLTPNSKYN	8.5
RSLRKRPTSPSISGS	724

target: AgRvs167; assay: as above
Summary of the method: as §1

Binder	SPOT peptide array binding signal intensity
SRSKPLPLTPNSKYN	1.67
RSLRKRPTSPSISGS	9.67

target: AgSho1; assay: as above
Summary of the method: as §1

Binder	SPOT peptide array binding signal intensity
SRSKPLPLTPNSKYN	3200
RSLRKRPTSPSISGS	80.5

target: AgSla1-D1-D2; assay: as above
Summary of the method: as §1

Binder	SPOT peptide array binding signal intensity
SRSKPLPLTPNSKYN	21.5
RSLRKRPTSPSISGS	698

target: AgSla1-D3; assay: as above
Summary of the method: as §1

Binder	SPOT peptide array binding signal intensity
SRSKPLPLTPNSKYN	8.5
RSLRKRPTSPSISGS	3.5

target: CaAbp1-D1; assay: as above
Summary of the method: as §1

Binder	SPOT peptide array binding signal intensity
SRSKPLPLTPNSKYN	64
RSLRKRPTSPSISGS	1720

target: CaAbp1-D2; assay: as above
Summary of the method: as §1

Binder	SPOT peptide array binding signal intensity
SRSKPLPLTPNSKYN	249
RSLRKRPTSPSISGS	1730

target: CaBbc1; assay: as above
Summary of the method: as §1

Binder	SPOT peptide array binding signal intensity
SRSKPLPLTPNSKYN	30
RSLRKRPTSPSISGS	522

target: CaBem1-D1; assay: as above
Summary of the method: as §1

Binder	SPOT peptide array binding signal intensity
SRSKPLPLTPNSKYN	29.5
RSLRKRPTSPSISGS	57.5

target: CaBzz1-D1; assay: as above
Summary of the method: as §1

Binder	SPOT peptide array binding signal intensity
SRSKPLPLTPNSKYN	384
RSLRKRPTSPSISGS	86

target: CaBzz1-D2; assay: as above
Summary of the method: as §1

Binder	SPOT peptide array binding signal intensity
SRSKPLPLTPNSKYN	162
RSLRKRPTSPSISGS	94.5

target: CaCyk3; assay: as above
Summary of the method: as §1

Binder	SPOT peptide array binding signal intensity
SRSKPLPLTPNSKYN	4
RSLRKRPTSPSISGS	201

target: CaFus1; assay: as above
Summary of the method: as §1

Binder	SPOT peptide array binding signal intensity
SRSKPLPLTPNSKYN	83
RSLRKRPTSPSISGS	985

target: CaHof1; assay: as above
Summary of the method: as §1

Binder	SPOT peptide array binding signal intensity
SRSKPLPLTPNSKYN	≤ 0
RSLRKRPTSPSISGS	0.75

target: CaHse1; assay: as above
Summary of the method: as §1

Binder	SPOT peptide array binding signal intensity
SRSKPLPLTPNSKYN	8.25
RSLRKRPTSPSISGS	204

target: CaLsb1; assay: as above
Summary of the method: as §1

Binder	SPOT peptide array binding signal intensity
SRSKPLPLTPNSKYN	0.5
RSLRKRPTSPSISGS	≤ 0

target: CaLsb4; assay: as above
Summary of the method: as §1

Binder	SPOT peptide array binding signal intensity
SRSKPLPLTPNSKYN	10.5
RSLRKRPTSPSISGS	338

target: CaMyo5; assay: as above
Summary of the method: as §1

Binder	SPOT peptide array binding signal intensity
SRSKPLPLTPNSKYN	10
RSLRKRPTSPSISGS	6

target: CaNbp2; assay: as above
Summary of the method: as §1

Binder	SPOT peptide array binding signal intensity
SRSKPLPLTPNSKYN	19.5
RSLRKRPTSPSISGS	1160

target: CaRvs167; assay: as above
Summary of the method: as §1

Binder	SPOT peptide array binding signal intensity
SRSKPLPLTPNSKYN	6.17
RSLRKRPTSPSISGS	27.5

target: CaRvs167-3; assay: as above
Summary of the method: as §1

Binder	SPOT peptide array binding signal intensity
SRSKPLPLTPNSKYN	2.75
RSLRKRPTSPSISGS	210

target: CaSho1; assay: as above
Summary of the method: as §1

Binder	SPOT peptide array binding signal intensity
SRSKPLPLTPNSKYN	3190
RSLRKRPTSPSISGS	972

target: CaSla1-D1-D2; assay: as above
Summary of the method: as §1

Binder	SPOT peptide array binding signal intensity
SRSKPLPLTPNSKYN	1430
RSLRKRPTSPSISGS	226

target: CaSla1-D3; assay: as above
Summary of the method: as §1

Binder	SPOT peptide array binding signal intensity
SRSKPLPLTPNSKYN	1.5
RSLRKRPTSPSISGS	1.5

target: ScAbp1; assay: as above
Summary of the method: as §1

Binder	SPOT peptide array binding signal intensity
SRSKPLPLTPNSKYN	332
RSLRKRPTSPSISGS	65

target: ScBbc1; assay: as above
Summary of the method: as §1

Binder	SPOT peptide array binding signal intensity
SRSKPLPLTPNSKYN	2.5
RSLRKRPTSPSISGS	94

target: ScBem1-D1; assay: as above
Summary of the method: as §1

Binder	SPOT peptide array binding signal intensity
SRSKPLPLTPNSKYN	8
RSLRKRPTSPSISGS	50.5

target: ScBzz1-D1; assay: as above
Summary of the method: as §1

Binder	SPOT peptide array binding signal intensity
SRSKPLPLTPNSKYN	98.5
RSLRKRPTSPSISGS	26.5

target: ScBzz1-D2; assay: as above
Summary of the method: as §1

Binder	SPOT peptide array binding signal intensity
SRSKPLPLTPNSKYN	89
RSLRKRPTSPSISGS	28

target: ScCyk3; assay: as above
Summary of the method: as §1

Binder	SPOT peptide array binding signal intensity
SRSKPLPLTPNSKYN	5
RSLRKRPTSPSISGS	294

target: ScFus1; assay: as above
Summary of the method: as §1

Binder	SPOT peptide array binding signal intensity
SRSKPLPLTPNSKYN	8
RSLRKRPTSPSISGS	488

target: ScHof1; assay: as above
Summary of the method: as §1

Binder	SPOT peptide array binding signal intensity
SRSKPLPLTPNSKYN	≤ 0
RSLRKRPTSPSISGS	1

target: ScHse1; assay: as above
Summary of the method: as §1

Binder	SPOT peptide array binding signal intensity
SRSKPLPLTPNSKYN	30
RSLRKRPTSPSISGS	1770

target: ScLsb1; assay: as above
Summary of the method: as §1

Binder	SPOT peptide array binding signal intensity
SRSKPLPLTPNSKYN	≤ 0
RSLRKRPTSPSISGS	54

target: ScLsb2; assay: as above
Summary of the method: as §1

Binder	SPOT peptide array binding signal intensity
SRSKPLPLTPNSKYN	1
RSLRKRPTSPSISGS	20

target: ScLsb3; assay: as above
Summary of the method: as §1

Binder	SPOT peptide array binding signal intensity
SRSKPLPLTPNSKYN	≤ 0
RSLRKRPTSPSISGS	1330

target: ScLsb4; assay: as above
Summary of the method: as §1

Binder	SPOT peptide array binding signal intensity
SRSKPLPLTPNSKYN	12
RSLRKRPTSPSISGS	27.5

target: ScMyo3; assay: as above
Summary of the method: as §1

Binder	SPOT peptide array binding signal intensity
SRSKPLPLTPNSKYN	≤ 0
RSLRKRPTSPSISGS	11

target: ScMyo5; assay: as above
Summary of the method: as §1

Binder	SPOT peptide array binding signal intensity
SRSKPLPLTPNSKYN	2
RSLRKRPTSPSISGS	3

target: ScNbp2; assay: as above
Summary of the method: as §1

Binder	SPOT peptide array binding signal intensity
SRSKPLPLTPNSKYN	20
RSLRKRPTSPSISGS	1530

target: ScPex13; assay: as above
Summary of the method: as §1

Binder	SPOT peptide array binding signal intensity
SRSKPLPLTPNSKYN	39
RSLRKRPTSPSISGS	3

target: ScRvs167; assay: as above
Summary of the method: as §1

Binder	SPOT peptide array binding signal intensity
SRSKPLPLTPNSKYN	2.33
RSLRKRPTSPSISGS	75.5

target: ScSho1; assay: as above
Summary of the method: as §1

Binder	SPOT peptide array binding signal intensity
SRSKPLPLTPNSKYN	3960
RSLRKRPTSPSISGS	959

target: ScSla1-D1-D2; assay: as above
Summary of the method: as §1

Binder	SPOT peptide array binding signal intensity
SRSKPLPLTPNSKYN	156
RSLRKRPTSPSISGS	607

target: ScSla1-D3; assay: as above
Summary of the method: as §1

Binder	SPOT peptide array binding signal intensity
SRSKPLPLTPNSKYN	28.2
RSLRKRPTSPSISGS	30

target: SpAbp1-D1; assay: as above
Summary of the method: as §1

Binder	SPOT peptide array binding signal intensity
SRSKPLPLTPNSKYN	872
RSLRKRPTSPSISGS	477

target: SpBbc1; assay: as above
Summary of the method: as §1

Binder	SPOT peptide array binding signal intensity
SRSKPLPLTPNSKYN	6.5
RSLRKRPTSPSISGS	8

target: SpBzz1-D1; assay: as above
Summary of the method: as §1

Binder	SPOT peptide array binding signal intensity
SRSKPLPLTPNSKYN	578
RSLRKRPTSPSISGS	249

target: SpBzz1-D2; assay: as above
Summary of the method: as §1

Binder	SPOT peptide array binding signal intensity
SRSKPLPLTPNSKYN	1.25

target: SpCyk3; assay: as above
Summary of the method: as §1

Binder	SPOT peptide array binding signal intensity
SRSKPLPLTPNSKYN	5

target: SpHof1; assay: as above
Summary of the method: as §1

Binder	SPOT peptide array binding signal intensity
SRSKPLPLTPNSKYN	1490

target: SpHof1-2; assay: as above
Summary of the method: as §1

Binder	SPOT peptide array binding signal intensity
SRSKPLPLTPNSKYN	1710

target: SpHof1-3; assay: as above
Summary of the method: as §1

Binder	SPOT peptide array binding signal intensity
SRSKPLPLTPNSKYN	1310

target: SpHse1; assay: as above
Summary of the method: as §1

Binder	SPOT peptide array binding signal intensity
SRSKPLPLTPNSKYN	37.5

target: SpLsb1; assay: as above
Summary of the method: as §1

Binder	SPOT peptide array binding signal intensity
SRSKPLPLTPNSKYN	1

target: SpLsb4; assay: as above
Summary of the method: as §1

Binder	SPOT peptide array binding signal intensity
SRSKPLPLTPNSKYN	17

target: SpMyo1; assay: as above
Summary of the method: as §1

Binder	SPOT peptide array binding signal intensity
SRSKPLPLTPNSKYN	10.5

target: SpNbp2; assay: as above
Summary of the method: as §1

Binder	SPOT peptide array binding signal intensity
SRSKPLPLTPNSKYN	11

target: SpPex13; assay: as above
Summary of the method: as §1

Binder	SPOT peptide array binding signal intensity
SRSKPLPLTPNSKYN	5

target: SpRvs167; assay: as above
Summary of the method: as §1

Binder	SPOT peptide array binding signal intensity
SRSKPLPLTPNSKYN	12.3

target: SpSla1-D1-D2; assay: as above
Summary of the method: as §1

Binder	SPOT peptide array binding signal intensity
SRSKPLPLTPNSKYN	844

target: SpSla1-D3; assay: as above
Summary of the method: as §1

Binder	SPOT peptide array binding signal intensity
SRSKPLPLTPNSKYN	0.5
